HPGD inh: qHTS Assay for Inhibitors of HPGD (15-Hydroxyprostaglandin Dehydrogenase) | purified HPGD, NADH fluorescence kinetic, PGE2 substrate | Potency, µM, inactives show top-dose activity change, negative = inhibition, most hits filed as inhibitors | hit rate 4.3% among 150,000 | AID 894, 2007; further: potency means the concentration at half of the fitted maximal effect; on the % scale 0 is the no-effect control and ±100 the full control effect
Target sequence (P15428 whole entry, looked up): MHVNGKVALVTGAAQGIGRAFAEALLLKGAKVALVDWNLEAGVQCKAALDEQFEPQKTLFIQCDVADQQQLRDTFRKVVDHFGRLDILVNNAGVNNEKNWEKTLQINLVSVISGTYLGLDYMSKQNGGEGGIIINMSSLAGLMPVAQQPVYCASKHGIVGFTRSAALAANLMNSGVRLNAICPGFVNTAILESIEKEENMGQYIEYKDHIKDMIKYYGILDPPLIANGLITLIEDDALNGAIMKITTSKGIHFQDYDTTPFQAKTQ
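NADH formation kinetics: reaction with 30 uM PGE2 and 1 mM NAD+ (final), 20 nM enzyme, Tris-HCl pH 8 with Tween 20, after 15 min compound preincubation at room temperature. Fluorescence change, last versus first of five reads.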
LMNA splice mod: qHTS Assay for Modulators of Lamin A Splicing; HeLa LMNA splicing GFP/RFP minigene ratio, 48 h; Potency, µM (highest dose often 46.1 µM), for inactives: at the highest dose ratio change, negative = inhibition, most hits filed as inhibitors; hit rate 0.01% among 200,000; AID 1487, 2009; active means well fitted inhibition curve with a large enough effect in the signal ratio, with a control signal flat, not every such curve was filed as active; inconclusive means small, poorly fitted or top-dose-only effect, or effect the other way, or a change in a side signal; the % refers to the signal ratio; further: potency means the concentration at half of the fitted maximal effect; on the % scale 0 is the no-effect control and ±100 the full control effect
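S3 HeLa stable clones carrying a lamin A-EGFP splicing minigene plus DsRed2 were seeded at 600 cells/well in Opti-MEM with 2% FBS, pin-dosed and incubated 48 h at 37°C. Acumen cytometry (488 nm) gave the GFP/RFP total-intensity ratio.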
HttQ103 aggreg: qHTS Multiplex Assay to Identify Dual Action Probes in a Cell Model of Huntington: Aggregate Formation (GFP); PC12 HttQ103-GFP aggregates, Acumen cytometry, 40 h; Potency, µM (doses to about 46.1 µM), inactives show top-dose activity change, negative = inhibition, actives largely listed as inhibitors; hit rate 1.1% among 220,000; AID 1688, 2009; active means well fitted curve in the direction sought with a large enough effect; inconclusive means small, poorly fitted or top-dose-only effect, or another doubt; inactive means no such curve, though single readings can be large; an effect the other way counts as inactive or inconclusive; further: potency means the concentration at half of the fitted maximal effect; on the % scale 0 is the no-effect control and ±100 the full control effect; nearly all actives have a fitted effect of over 60% in size
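Aggregate formation scored by laser-scanning cytometer (488 excitation, 500–530 emission) in lysed PC12 cells expressing Q103-GFP after 100 nM tebufenozide induction; library tested in dose series, with ATPLite reagent added in the multiplex.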
JMJD2E inh: qHTS Assay for Inhibitors of Human Jumonji Domain Containing 2E (JMJD2E) | Lysine-specific demethylase 4E (Homo sapiens), B2RXH2 | JMJD2E catalytic domain, FDH-coupled NADH fluorescence (FDH is formaldehyde dehydrogenase) | Potency, µM (doses to about 57.1 µM), for inactives: at the top dose activity change, negative = inhibition, usual class: inhibitors | hit rate 1.6% among 230,000 | AID 2147, 2009;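 further: potency means the concentration at half of the fitted maximal effect; 0% = wells with enzyme and -100% = buffer wells without enzyme; nearly all actives have a fitted effect of over 50% in size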
Target sequence (B2RXH2 1-337 limits assumed): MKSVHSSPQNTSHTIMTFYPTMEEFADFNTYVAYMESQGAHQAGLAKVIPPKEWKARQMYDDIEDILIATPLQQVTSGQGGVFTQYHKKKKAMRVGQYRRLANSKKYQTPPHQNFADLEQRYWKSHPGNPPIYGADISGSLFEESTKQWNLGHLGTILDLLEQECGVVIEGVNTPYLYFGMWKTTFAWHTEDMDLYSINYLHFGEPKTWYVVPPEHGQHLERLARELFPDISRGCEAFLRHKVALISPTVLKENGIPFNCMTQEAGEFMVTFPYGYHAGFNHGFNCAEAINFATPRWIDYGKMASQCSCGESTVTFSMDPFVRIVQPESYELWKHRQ
ALDH1A1 inh: qHTS Assay for Inhibitors of Aldehyde Dehydrogenase 1 (ALDH1A1); Aldehyde dehydrogenase 1A1 (Homo sapiens), P00352; Purified ALDH1A1, NADH fluorescence, propionaldehyde substrate; Potency, µM (titrated, usually from 75.3 µM), for the others: at the top dose activity, negative = inhibition, usual class: inhibitors; hit rate 7.3% among 220,000; AID 1030, 2008;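 further: potency means the concentration at half of the fitted maximal effect; plate controls were no enzyme wells and a reference inhibitor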
HTT ATP protect: qHTS Multiplex Assay to Identify Dual Action Probes in a Cell Model of Huntington: Cytoprotection (ATP); PC12 HTT-Q103 induced, cytoprotection, ATP luminescence, 40 h; Potency, µM (doses to about 56.4 µM), for the others: cytoprotection (ATP increase), hits mostly activators; hit rate 0.14% among 230,000; AID 1471, 2008; active means well fitted curve in the direction sought with a large enough effect; inconclusive means small, poorly fitted or top-dose-only effect, or another doubt; inactive means no such curve, though single readings can be large; an effect the other way counts as inactive or inconclusive; further: potency means the concentration at half of the fitted maximal effect; % of control where 0% means no effect; nearly all actives have a fitted effect of over 45% in size
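Huntington model: PC12 line, ecdysone-inducible HTTQ103 exon1–GFP, tebufenozide 100 nM. Test articles in a dose series. Endpoint luminescence from cellular ATP.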
HPGD inh conf: Confirmation qHTS Assay for Inhibitors of HPGD (15-Hydroxyprostaglandin Dehydrogenase). hit rate 90% among 90. AID 2429, 2010. Potency, µM (top dose mostly 57.1 µM), for the others: at the highest dose activity change, negative = inhibition, usual class: inhibitors. recombinant HPGD, NADH fluorescence, PGE2 substrate. shares compounds with HPGD inh; calls by dose curve
Numbers without * were called inactive; ? = inconclusive; . = no result shown; [ ] = another dose, or the depositor's remark. Rows were chosen to be rich in hits. Some 9.2% of all compounds tested hit in one or more screens of this group. Unless noted, the call rests on the fitted dose curve; in most records, active means well fitted inhibition curve with a large enough effect (not every such curve was filed as active); inconclusive means small, poorly fitted or top-dose-only effect, or another doubt; inactive means no such curve, though single readings can be large or run the other way.

SMILES	HPGD inh	LMNA splice mod	HttQ103 aggreg	JMJD2E inh	ALDH1A1 inh	HTT ATP protect	HPGD inh conf
CC(=O)Nc1ccc(OC[C@@H](O)CNC(C)C)cc1	1.0%	?	.	22.7%	2.0%	?	.
Cc1ccc(-c2nc(NC(=O)c3cc(C(C)(C)C)nn3C)sc2C)cc1Cl	.	.	-22.3%[9.22 µM]	2.8%	.	-29.4%[10 µM]	.
COC(=O)[C@@H]1C[C@H]1[C@@H](NS(=O)(=O)c1ccc2ccccc2c1)c1ccccc1	-9.0%	.	.	-7.1%	3.8%	11.0%	.
CCNC(=O)c1ccc(CSc2ccc(Cl)cc2)cc1	-23.8%	?	-9.3%	5.4%	0.6%	.	?
Cc1ccc(-c2n[nH]c(=S)n2/N=C/C=C\c2ccccc2[N+](=O)[O-])cc1	0.891µM*	5.4%	25.5%	5.0%	1.4%	27.7%	0.501µM*
O=C(c1ccc2c(c1)OCCO2)N1CCCCC1	0.126µM*	0.1%	2.5%	6.9%	-12.0%	12.7%[1.9 µM]	0.224µM*
CC(=O)c1cccc(NC(=O)c2noc3c2CC(C)CC3)c1 (stereo unspecified)	.	13.0%[46 µM]	.	.	.	.	.
O=C(O)COc1ccc(/C=C/c2nc3ccc([N+](=O)[O-])cc3s2)cc1	.	.	-5.4%[9.22 µM]	1.3%	.	-18.0%[10 µM]	.
O=c1c2ccccc2sn1-c1ccccc1	0.562µM*	-11.6%	-33.2%	25.1µM*	4.47µM*	-56.7%	0.447µM*
COc1ccccc1/C=C/C=N/n1c(-c2ccc(C)cc2)n[nH]c1=S	1.41µM*	?	15.8%	-8.4%	31.6µM*	-4.6%[10 µM]	1.58µM*
Cc1ccc(CNC(=O)c2ccc(Cl)cc2[N+](=O)[O-])cc1	0.199µM*	0.3%	-1.7%	10.4%	2.9%	-25.2%	2µM*
O=C(CSc1nnnn1-c1ccccc1)c1ccco1	.	3.5%[46 µM]	2.1%	1.6%	?	-7.7%[10 µM]	.
Cc1cccc(CNC(=O)CCCN2C(=O)CCn3nc(-c4cccn4C)cc32)c1	.	11.1%[46 µM]	.	.	.	.	.
O=c1c2ccccc2nnn1CSc1nnc(-c2cccnc2)n1-c1ccccc1F	.	4.9%	3.4%	-0.2%	?	-11.2%	.
O=C(c1ccc2c(c1)OCO2)N1CCCCC1	0.1µM*	.	.	1.0%	-6.1%	-11.3%	0.0631µM*
O=C(CCn1cnc2ccccc21)N/N=C/c1ccccc1O	?	?	10µM*	?	3.0%	-29.7%[10 µM]	.
O=C(CCN1C(=O)C2C3C=CC(C3)C2C1=O)NCCc1ccccc1 (stereo unspecified)	-9.6%	-5.3%	-11.7%	6.2%	?	13.5%[10 µM]	.
O=C(Nc1cc(F)ccc1F)c1ccc(CN2CC(=O)N3CCCCC3C2=O)cc1 (stereo unspecified)	.	9.6%[46 µM]	.	.	.	.	.
CC(C)CN(CCCNC(=O)CN1N=C(c2ccccc2)CCC1=O)CC(C)C	.	-0.6%[46 µM]	.	.	.	.	.
COc1ccc(C(=O)c2ccccc2O)c(O)c1	0.501µM*	?	-24.4%[20.6 µM]	-3.0%	-5.8%	3.3%[40.3 µM]	1µM*
Cc1ccc(C(=O)NN2C(=O)/C(=C/c3cn(C)c4ccccc34)SC2=S)cc1	-19.9%	16.2%	7.9%	-8.0%	5.5%	.	.
COC(=O)CSc1nc2nc(C)c(Br)cc2[nH]1	-17.3%	-2.7%	16.1%	3.7%	-8.7%	8.3%	?
O=C(CN1N=C(c2ccc(Cl)cc2)CCC1=O)NCCN1CCc2ccccc2C1	-10.5%	-6.7%	18.2%	-16.3%	7.8%	-6.5%[10 µM]	.
O=C(c1ccc2c(c1)OCO2)N1CCc2ccccc2C1	0.447µM*	21.5%	5.7%[9.22 µM]	-6.3%	?	-116.7%[0.074 µM]	0.708µM*
